From PubChem BioAssay
“And” between values parts separate entries of the source, which are not always exact repeats. Equal values may be shown once. The source made the active and inactive calls.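 Rule for the calls, unless noted: active = compounds whose cell count with miR-34 switched on is under 0.7 times the count with it off; inactive = the rest.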

Tests used:
[1] = system: Aerobactin synthetase IucA (Klebsiella pneumoniae); assay: IucA aerobactin synthetase inhibitors, biochemical, Tocris library, absorbance (AID 1345561; call rule not given here;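 note: 100% = enzyme without compound and 0% = no enzyme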); details: purified IucA enzyme assay, absorbance (OD) read-out; stronger effect = lower value;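 tested at 8 µM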
[2] = sensitizers of A549 cells to miR-34 induction, primary screen, imaging, A549 dox-inducible miR-34, nuclei and caspase counts (AID 1347080); details: A549 miR-34 inducible, Hoechst nuclei count, 48 h
[3] = viability rescue of complex I mutant cybrids, primary screen, cell-based, galactose medium, ATP luminescence (AID 1645843;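 active = z-score of at least 1.8 in each of two replicates, scored against plate mean and spread of sample wells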;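 note: positive z means more ATP and so rescue of galactose-driven cybrid death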); details: complex I mutant cybrid cells, 72 h, stronger effect = higher value
[4] = stronger effect = lower value, cell number ratio, induced over uninduced
[5] = measured here: relative caspase fold change +Dox/-Dox
[6] = measured here: total cells with miR-34 induction, stronger effect = lower value
[7] = measured here: total cells without miR-34 induction

SMILES	remaining activity [1]	fold change [2, 4]	fold change [2, 5]	cell count [2, 6]	cell count [2, 7]	z-score [3]
CNC(=O)[C@@H](Cc1ccccc1)N(C)C(=O)[C@@H](Cc1ccc2ccccc2c1)N(C)C(=O)/C=C/CC(C)(C)N	99.8% (inactive)	1 (inactive)	0.957	9200	9170	-0.39 (inactive)
O=C1c2ccccc2C(Cc2ccncc2)(Cc2ccncc2)c2ccccc21	107% (inactive)	0.992 (inactive)	1.04	7700	7770	-0.13 (inactive)
CN(N=O)C(=O)N[C@H]1C(O)O[C@H](CO)[C@@H](O)[C@@H]1O (stereo partly specified)	111% (inactive)	0.958 (inactive)	0.621	8770	9160	-0.2 (inactive)
CC(C)NCC(O)COc1ccccc1-n1cccc1 (stereo unspecified)	99.6% (inactive)	0.968 (inactive)	0.992	8690	8980	-0.43 (inactive)
O=C(O)/C=C1\CCCc2ccccc2C1O (stereo unspecified)	103% (inactive)	0.917 (inactive)	0.874	8860	9660	-0.145 (inactive)
CC(C)SC(=N)N	92% (inactive)	0.945 (inactive) and 0.931 (inactive)	0.992 and 1.03	5980 and 8810	6320 and 9460	0.865 (inactive)
COc1ccccc1N1CCN(CCN2C(=O)c3ccccc3C(C)(C)C2=O)CC1	124% (inactive)	1.04 (inactive)	1.01	7580	7320	-0.455 (inactive)
CCCCCCN(CCCCCC)C(=O)Cc1c(-c2ccc(Cl)cc2)[nH]c2ccc(Cl)cc12	102% (inactive)	0.89 (inactive)	0.984	5700	6410	-1.19 (inactive)
c1ccc(COCCCc2cnc[nH]2)cc1	112% (inactive)	0.883 (inactive)	2.69	8520	9640	-0.18 (inactive)
CS(=O)(=O)c1ccc(Cn2c3c(c4cc(F)cc(F)c42)CCCC3CC(=O)O)cc1 (stereo unspecified)	110% (inactive)	0.908 (inactive)	0.675	8590	9460	0.655 (inactive)
CC(C)c1ccc(C(=O)c2cccs2)c(SCCCCCCCCN(C)C)n1	107% (inactive)	1.16 (inactive)	1.04	3590	3100	-1.04 (inactive)
COC(=O)C1=C(C)NC(C)=C(C(=O)OCCSc2ccccc2)C1C (stereo unspecified)	91.1% (inactive)	0.923 (inactive) and 0.85 (inactive)	0.923 and 0.966	2710 and 6700	2930 and 7880	-0.87 (inactive)
O=C1NN(C(=O)Nc2ccc(Br)cc2)[C@@H](c2ccccc2)[C@@H]1c1ccccc1	127% (inactive)	0.887 (inactive)	0.737	9100	10300	0.225 (inactive)
COc1ccccc1C1(O)CCN(CCCn2c3ccccc3c3ccccc32)CC1	91.1% (inactive)	0.694 (active)	1.55	323	466	-0.705 (inactive)
CCCCc1nn(-c2ccccc2C(F)(F)F)c(=O)n1Cc1ccc(-c2ccccc2S(=O)(=O)NC(=O)c2sccc2C)cc1	91.8% (inactive)	0.921 (inactive)	1.21	7450	8080	4.89 (active)
COc1ccc(-c2nc(-c3ccc(-c4cccc(Cl)c4)o3)[nH]c2-c2ccc(OC)cc2)cc1	125% (inactive)	0.932 (inactive) and 1.97 (inactive)	1.76 and 0.641	4720 and 2100	5060 and 1060	-0.15 (inactive)
OCCNCCCOc1cccc(Cl)c1Cl	98.9% (inactive)	0.929 (inactive) and 0.971 (inactive)	0.846 and 1.42	5820 and 3550	6260 and 3660	-0.65 (inactive)
Clc1ccc(CCCOCCCN2CCCCC2)cc1	105% (inactive)	0.895 (inactive)	1.39	7600	8480	-0.64 (inactive)
O=C(Cc1ccccc1)Nc1nc2ccc(Cl)cc2c2nc(-c3ccco3)nn12	112% (inactive)	1 (inactive)	0.707	7840	7820	0.635 (inactive)
CCS(=O)(=O)N1CCC[C@@H]2CN3CCc4cc(OC)ccc4[C@@H]3C[C@@H]21	87.2% (inactive)	0.945 (inactive)	0.859	8340	8820	0.46 (inactive)
O[C@@H]1[C@H](O)[C@@H](CCl)O[C@H]1n1cnc2c(NC3CC4CCC3C4)ncnc21 (stereo partly specified)	108% (inactive)	0.921 (inactive)	1.85	8570	9310	1.96 (inactive)
N#Cc1ccccc1OCC(O)CNCCNC(=O)Nc1ccccc1 (stereo unspecified)	118% (inactive)	0.847 (inactive)	1.36	8970	10600	-0.64 (inactive)
Cc1ccccc1N=Nc1ccc(NC(=O)c2ccnn2C)c(C)c1	109% (inactive)	0.919 (inactive)	0.67	5460	5950	-0.675 (inactive)
Cc1c(C(=O)NC2CCCCC2)sc2nc3ccc(N)cc3n12	120% (inactive)	0.889 (inactive)	1.46	5970	6720	-0.625 (inactive)
NC(N)=Nc1ccc(Cl)cc1	81.8% (inactive)	0.948 (inactive)	0.891	8620	9100	-0.49 (inactive)
O=C(O)c1ccc(-c2ccc3cc(C45CC6CC(CC(C6)C4)C5)c(O)cc3c2)cc1	87.5% (inactive)	1.14 (inactive)	1.52	1990	1740	-0.695 (inactive)
